Laboratory results published in the supplement of paper PMC7156485.
Values joined by “and” are separate entries in the source; they are usually repeats but may differ in a detail not shown here. Identical values can stand only once. ± gives the standard deviation of the averaged measurements.

These molecules were tested on HCC1569 (assay: cell number relative to DMSO (% of DMSO); higher = more cells (less growth inhibition / toxicity)). Conditions: concentration: 10 µM; 24 h.
Summary of the method: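 Treatment: HCC1569 and TDF cells, 800 per well in 384-well plates with RPMI and 10% FBS, were given compounds at 10 µM for 24 h at 37 °C, in triplicate. Readout: after 3.7% formaldehyde fixation, cells were stained with a rabbit anti-H1.0 antibody, an AlexaFluor 647 secondary and DAPI. Reported values are H1.0 nuclear intensity or cell number as percent of the plate control, taken as the median of replicates, with positional smoothing for HCC1569.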
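Also: TDF denotes transformed human dermal fibroblasts of mesenchymal origin.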

Structure (SMILES)	cell number
CCCCCCCCCCCCCCCCCC(=O)O [Octadecanoic acid]	102
CN(C)c1cc2c(Nc3ccc4c(cnn4Cc4ccccc4)c3)ncnc2cn1	82.9
O=C(O)C=CC(=O)O.c1cnc(N2CCN(Cc3ccc4c(c3)OCO4)CC2)nc1 [Piribedil maleate]	101
CNCCCC12CCC(c3ccccc31)c1ccccc12.Cl [Maprotiline hydrochloride]	97.8
CC(=O)Nc1nnc(S(N)(=O)=O)s1 [Acetazolamide]	104
O=C(O)c1cccnc1C(=O)O [Quinolinic acid]	106
C=CC1CN2CCC1CC2C(O)c1ccnc2ccc(OC)cc12.Cl.O.O (stereo not given)	99.036 ± 0.095
CCC(C)N(C)C(=O)c1cc2ccccc2c(-c2ccccc2Cl)n1 (stereo not given)	101
CC(C)N(CCC(=O)c1ccc2ccccc2c1)Cc1ccccc1.Cl [JAK3 Inhibitor IV]	101
CCC(c1ccc(O)cc1)C(CC)c1ccc(O)cc1 (stereo not given) [Hexestrol]	100
CC(=O)C(C)=NO [2,3-Butanedione monoxime]	100
NC(N)=NC(CCC(=O)O)C(=O)O (stereo not drawn) [alpha-Guanidinoglutaric acid]	104
CCC1(O)CC2CN(CCc3c([nH]c4ccccc34)C(C(=O)OC)(c3cc4c(cc3OC)N(C)C3C(O)(C(=O)OC)C(OC(C)=O)C5(CC)C=CCN6CCC43C65)C2)C1 (stereo not given) [Vinblastine]	53.6
CCCCCC(O)c1cccc(OCc2ccc3ccccc3n2)c1 (stereo not given)	103 and 102
O=C(O)c1ccccc1C(=O)Nc1ccc(-c2ccccc2)cc1 [2-[([1,1'-biphenyl]-4-ylamino)carbonyl]benzoic acid]	104
COC(=O)Nc1nc2ccc(S(=O)c3ccccc3)cc2[nH]1 (stereo not given) [Oxfendazole]	100
CC(NC(CCc1ccccc1)C(=O)O)C(=O)N1CCCC1C(=O)O (stereo not given) [Enalaprilat]	98.7
Cc1cnc(C(=O)O)c[n+]1[O-] [Acipimox]	100
O=C1NC(=O)c2c1c1c3ccccc3[nH]c1c1[nH]c3cc(Br)ccc3c21 [Cdk4 Inhibitor]	74.2
COc1cc(Br)c(S(=O)(=O)Nc2ccc(Cl)c(O[C@@H]3CCN(C)C3)c2)cc1OC	83.2

Structure (SMILES)	cell number
CC1CC2C(C(O)CC3(C)C2CCC3(O)C(=O)CO)C2(C)C=CC(=O)C=C12 (stereo not given) [Methylprednisolone]	99.4
CC1CCC2C(C)(CO)C(O)CCC2(C)C12CCC(CO)(CCO)O2 (stereo not given) [Lagochiline]	98.2
Cc1ccc(S(=O)(=O)NC(=O)NN2CC3CCCC3C2)cc1 (stereo not given) [Gliclazide]	101
N#CC(=C(N)Sc1ccccc1N)c1cccc(C(O)c2ccncc2)c1 (stereo not given) [MEK Inhibitor I]	77.2
Cc1cccc(C(=O)NCN2CCN(c3ccccc3C#N)CC2)c1.O=C(O)C=CC(=O)O [PD 168,077 maleate]	105
OCC1NC(CO)C(O)C1O [(2R,5R)-Bis(hydroxymethyl)-(3R,4R)-dihydroxypyrrolidine]	102
COc1ccc(C(=O)NCc2cccnc2)cc1C(=O)NCc1cccnc1 [Picotamide]	102.3 ± 0.66
CN(C)CCOC(=O)COc1ccc(Cl)cc1.Cl [Centrophenoxine hydrochloride]	101
O=c1[nH]c(=O)n(C2CC(O)C(CO)O2)cc1F (stereo not given) [Floxuridine]	81.3
CCCCCCCCCCCCCCCC(O)C(CO)NC(C)=O (stereo not given) [C2 Dihydroceramide]	104
COC(=O)C1C2CC3c4[nH]c5cc(OC)ccc5c4CCN3CC2CC(OC(=O)c2cc(OC)c(OC)c(OC)c2)C1OC (stereo not given) [Reserpine]	99.2
CCCCCC(O)C=CC1C=CC(=O)C1CC=CCCCC(=O)O (stereo not given) [Prostaglandin A2]	103
O=c1[nH][nH]c2nnc(-c3c(-c4ccccc4)nn4ccccc34)cc12 [ERK Inhibitor II,                   Negative control]	98.3
O=[N+]([O-])c1ccc(S(=O)(=O)NCc2ccccc2)c([N+](=O)[O-])c1 [N-Benzyl-2,4-dinitrobenzenesulfonamide]	79
Cl.Cl.O=S(=O)(c1cccc2cnccc12)N1CCCNCC1	107
CCN(NO)C1=CC(=O)C(=O)C=C1 [ET-3,4-dephostatin]	79.5
O=c1[nH]c(=O)n(C2CCCO2)cc1F (stereo not given) [Ftorafur]	104
CN(C)CCCC1(c2ccc(F)cc2)OCc2cc(C#N)ccc21 (stereo not given) [Citalopram]	103
Cl.Cl.Cl.Ic1ccc(N2CCN(Cc3c[nH]c4ncccc34)CC2)cc1 [L-750,667 trihydrochloride]	103
CCN1CCCC1CNC(=O)c1cc(S(=O)(=O)CC)c(N)cc1OC (stereo not given) [Amisulpride]	107
